TDP-43 tox inh: TDP-43 toxicity inhibition in yeast; yeast TDP-43 toxicity rescue, BacTiter-Glo growth, 24 h; Potency, µM (top dose mostly 46.1 µM), actives largely listed as activators; actives 0.45% (n = 45,000); AID 1347073; active = well fitted activation curve with a large enough effect; note: nearly all actives have a fitted effect of over 55% in size
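TDP-43-expressing yeast, pregrown in raffinose, seeded at OD600 0.02 in galactose medium with compound for 24 hr at 30 deg C. Growth read by BacTiter-Glo luminescence, so rescue of toxicity appears as activation.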
A number is an active result; . = inactive. The sample as a whole holds a higher share of hits than the screen did.

SMILES	TDP-43 tox inh
O=Cc1cn(CC(=O)N2CCCCC2)c2ccccc12	.
Cc1nc2ccc(S(=O)(=O)N(C)CC(=O)Nc3cccc(C(F)(F)F)c3)cc2s1	.
COc1cc(OC)cc(C(=O)N2CCC(N3CCN(c4ccccc4OC)CC3)CC2)c1	.
COc1ccc(C(C)(O)c2nc(-c3csc4ccccc34)cs2)cc1 (configuration not stated)	18µM
CN(C)Cc1csc(NC(=O)Nc2ccccc2Cc2ccccc2)n1	.
Cc1ccc(-c2nc3ncccc3o2)cc1NC(=O)c1ccccc1Br	.
CCC(=O)NC(=S)Nc1ccc(OC)cc1OC	.
NC(=S)NN=C1c2cc(OCCN3CCOCC3)ccc2-c2ccc(OCCN3CCOCC3)cc21	.
COc1ccc(S(=O)(=O)Nc2cc(C(=O)NCCCN3CCOCC3)ccc2N2CCOCC2)cc1	.
CC(NC(=O)/C=C/c1ccc(Br)cc1)c1ccccc1 (configuration not stated)	.
O=C(NC(c1ccccc1)c1ccc2ccccc2n1)C1CCN(Cc2ccc(Cl)c(Cl)c2)CC1 (configuration not stated)	.
COc1ccc(-c2[nH]ncc2C(=O)NCc2cccc(F)c2)cc1	.
O=[N+]([O-])c1ccccc1CNc1ccc(F)c(Cl)c1	15.8µM
CCOCCCNC(=O)Cn1ncc2c([nH]c3ccc(C)cc32)c1=O	.
Cc1cccc(Nc2nnc(SCC(=O)Nc3ccccc3[N+](=O)[O-])s2)c1C	17.8µM
Cc1ccc(C(=O)c2cc([N+](=O)[O-])ccc2N2CCOCC2)cc1C	22.4µM
O=C(N/N=C/C(Br)=C\c1ccccc1)c1ccco1	10µM
COc1ccc(NC(=O)Cc2ccsc2)c(OC)c1	.
COc1ccc(C(=O)N2CCC(C)(C(=O)O)C2)cc1OC (configuration not stated)	.
CC(C)c1ccc(/C=C/C(=O)NCCC2=CCCCC2)cc1	.
COc1cccc(C(=O)NCCNC(=O)c2ccco2)c1	.
CCCc1nnc(NC(=O)C2CC(=O)N(CCc3ccc(F)cc3)C2)s1 (configuration not stated)	.
COc1ccc(OC)c(C(=O)C2COC(=O)C2)c1 (configuration not stated)	.
O=c1c2ccccc2cnn1Cc1n[nH]c(=S)n1-c1ccccc1	.
CSc1ccc(S(=O)(=O)N2CCC(C(=O)Nc3ccccc3C(F)(F)F)CC2)cc1	.
SMILES	TDP-43 tox inh
COc1ccc(CC(=O)Nc2nc(-c3ccc(OC)c(OC)c3)cs2)cc1OC	.
COc1cc(/C=C2\C(=O)ON=C2c2ccccc2)cc(OC)c1OC	11.2µM
O=C1c2ccccc2C(O)(c2ccccc2)N1C1CC1 (configuration not stated)	.
CCN(CC)CCNC(=O)Nc1ccc2c(c1)N(Cc1ccccc1)C(=O)c1ccccc1S2	.
O=C(CCCOc1ccc(Cl)cc1Cl)Nc1ccc(O)cc1C(=O)O	.
CN1CCN(c2ccc([N+](=O)[O-])cc2C(=O)c2ccccc2)CC1	.
NC(Cc1ccc(F)cc1)c1csc(Nc2cc(NCc3ccco3)ncn2)n1 (configuration not stated)	.
O=C(Cn1cc(C(F)(F)F)ccc1=O)N1CCCc2ccccc21	.
CC(C)c1ccc(/C=C/C(=O)O)cc1	6.3µM
CCOc1cc(CNn2cnnc2SCC(=O)NC(C)(C)C)ccc1OCC(=O)NC(C)(C)C	.
NC(=S)N/N=C/c1ccc(-c2ccc(Cl)c(Cl)c2)o1	11µM
O=C(COC(=O)c1c2ccccc2cc2ccccc12)NCC(F)(F)F	22µM
COc1cccc(C(C)(O)c2nc(-c3cncnc3)cs2)c1 (configuration not stated)	.
O=S(=O)(c1cc(C(F)(F)F)ccc1Cl)N1CCN(c2ncnc3ccccc23)CC1	.
O=S(=O)(NCc1ccco1)c1ccc(Cl)cc1Cl	.
Cc1noc(C)c1C(=O)Nc1cccc2ncccc12	.
CC(=O)c1c(C)[nH]c(C(=O)CSc2nnc(-c3ccco3)o2)c1C	.
Cc1csc(NC(=S)NC(=O)c2ccccc2)n1	.
CC1CC1C(=O)Nc1nc(-c2cccs2)c(-c2cccs2)s1 (configuration not stated)	11.2µM
O=C(NCc1ccc(Cl)cc1)c1cc(=O)[nH]c2ccccc12	.
COc1ccc(Cl)cc1NC(=S)Nc1ccc(Cl)cn1	.
O=C(Nc1ccc(Oc2cccnc2)cc1)c1ccccc1Cl	.
NC(=O)c1ccc2c(c1)OCCO2	.
COCCN=c1scc(-c2cc(OC)ccc2OC)n1/N=C/c1c[nH]c2ccccc12	20µM
Cc1ccc(S(=O)(=O)Nc2cc3c(cc2C)n(C)c(=O)c(=O)n3C)c(C)c1	.
SMILES	TDP-43 tox inh
Cc1ccc(NCc2cccn2-c2nnc(N3CCC(C(=O)NCCc4ccccc4)CC3)s2)cc1	.
CCc1cccc(CC)c1N(COC)C(=O)Cn1c(C)nc2ccccc21	.
Cc1ccc(NC(=O)C2CCCN2S(=O)(=O)c2ccc3c(c2)n(C)c(=O)c(=O)n3C)cc1 (configuration not stated)	.
Cn1c(=O)c2cc(NC(=O)NCc3ccc(F)cc3)ccc2n1Cc1cccc(C(F)(F)F)c1	.
CCCSc1ncc(Cl)c(C(=O)Nc2nc3ccc(OCC)cc3s2)n1	.
O=C(O)c1cc(-c2ccc(/C=N/NC(=S)Nc3ccccc3)o2)ccc1Cl	.
COc1cccc(C(C)(O)c2nc(-c3ccc(OC)nc3)cs2)c1 (configuration not stated)	18µM
CN(Cc1ccccc1)c1ccc(C(=O)O)cc1[N+](=O)[O-]	16µM
Cc1c(OCC(N)=O)ccc2c(-c3ccccc3)cc(=O)oc12	.
O=C1CC(N2CCN(c3ccccc3)CC2)C(=O)N1Cc1ccc(Cl)cc1 (configuration not stated)	.
N/C(=N\OC(=O)Cc1ccc([N+](=O)[O-])cc1)c1ccc([N+](=O)[O-])cc1	.
CC(=O)c1ccc2c(c1)OCCOCCOc1ccccc1OCCOCCO2	16µM
CC(C)(C)c1ccc(C(=O)NCC(=O)NCC(C)(C)N2CCOCC2)cc1	.
CN1CCN(/C=C2\SC(=S)NC2=O)CC1	.
COc1cccc(C(O)c2nc(-c3ccncc3)cs2)c1 (configuration not stated)	.
O=C(COC(=O)CNC(=O)c1ccccc1F)NC1CC1	.
CCOc1ccc(CNC(=O)c2cc3oc4ccccc4c3n2C)cc1	.
CC(C)C(=O)Nc1nc2ccc(S(C)(=O)=O)cc2s1	.
Cc1cc(NC(=O)c2ccc(COc3ccccc3Cl)o2)no1	.
Cc1cc(Br)cc2c1N(Cc1ccccc1OC(C)C)C(=O)C2=O	.
Clc1ccccc1-c1cnc2sc(NCc3ccc4c(c3)OCO4)nn12	5.01µM
COc1ccc(C)cc1Nc1nc(-c2c[nH]c3ccccc23)cs1	.
N#C/C(=C\c1cccc(Br)c1)C(=O)N1CCCCC1	12.6µM
Cc1ccccc1Nc1nc(N)nc(COC(=O)c2c(C)noc2C)n1	.
COc1ccc(NS(=O)(=O)c2cccc(C(=O)NN=Cc3cc(Br)c(O)c(Br)c3)c2)cc1	.
SMILES	TDP-43 tox inh
O=C(O)C(NS(=O)(=O)c1ccc(F)cc1)c1ccccc1 (configuration not stated)	.
Cc1cccc(NC(=O)CSc2nnc(NC(=O)C3CC3)s2)c1C	.
COc1cc(OC)cc(C(=O)N[C@H](C(=O)Nc2nc(-c3ccc(F)c(F)c3)cs2)C(C)C)c1	.
CCOc1cc(/C=C2/C(=O)ON=C2C)ccc1OCc1ccccc1	.
CCN(CC)S(=O)(=O)c1ccc(NC(=O)CSc2ncnc3ccccc23)cc1	22µM
CCN(CC)C(=O)C12CC3CC(CC(Br)(C3)C1)C2	.
CNC(CC(=O)c1ccc([N+](=O)[O-])cc1)C(Cl)(Cl)Cl (configuration not stated)	.
COc1ccc(Cl)cc1S(=O)(=O)NC(C)C(=O)NCCN1CCOCC1 (configuration not stated)	.
